# In the library only some 10% were active in any assay of this set; here they are far more common.
# HP1b binding inh – blocks HP1-beta chromodomain binding to methylated histone tails | AlphaScreen HP1-beta / biotin-H3K9me3 peptide binding | P83916 | 0.56% of 390,000 active | Potency, µM (highest dose often 114 µM), actives largely listed as inhibitors; further: nearly all actives have a fitted effect of over 70% in size
#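 AlphaScreen: HP1-beta (50 nM) preformed 30 min with biotin-H3(1-18)K9me3 peptide (50 nM) in PBS pH 7.4, 0.01% Tween-20. Compound added for 30 min at RT, then streptavidin donor/nickel chelate acceptor beads (10 ug/mL) for 30 min.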
# G9a inh – blocks human histone lysine methyltransferase G9a; Potency, µM (highest dose often 102 µM), hits mostly inhibitors; Q96KQ7; G9a H3K9 monomethylation, AlphaScreen, 2 h; AID 504332; 8.8% of 350,000 active; further: nearly all actives have a fitted effect of over 75% in size
#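 Readings reflect AlphaScreen signal from monomethyl-H3K9 antibody detection. HMT at 20 nM; substrate b-H3K9 500 nM; cofactor SAM 20 uM; 2 h RT reaction; compounds tested as titrations in qHTS with 15 min preincubation.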
# BAZ2B inh – inhibitors of human BAZ2B bromodomain | Q9UIF8 | AlphaScreen BAZ2B-H3K14Ac peptide displacement | Potency, µM (titrated, usually from 114 µM), hits mostly inhibitors | 4.4% of 360,000 active | AID 504333; further: nearly all actives have a fitted effect of over 60% in size
#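 Compounds, titrated to a top concentration of 110 uM, were incubated 30 min at room temperature with preformed BAZ2B/acetyl-K14 H3 peptide complex (50 nM each). Proximity signal was measured by AlphaScreen after 20 min with beads.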
# JMJD2A Tudor – inhibitors of human JMJD2A Tudor domain | O75164 | AlphaScreen JMJD2A-Tudor / H3K4me3 peptide binding | Potency, µM (top dose mostly 114 µM), actives largely listed as inhibitors | 4.4% of 390,000 active; further: nearly all actives have a fitted effect of over 50% in size
# Six1-Eya2 inh – Six1/Eya2 interaction inhibition. Q15475+O00167. AlphaScreen GST-Six1/His-Eya2 binding, biochemical; hits give low values. activity change, % (test concentration not listed). 0.56% of 360,000 active; in the data active means activity change below about -65%; inconclusive means mostly about -30% to -63%
# Target sequence (O00167 whole entry, looked up): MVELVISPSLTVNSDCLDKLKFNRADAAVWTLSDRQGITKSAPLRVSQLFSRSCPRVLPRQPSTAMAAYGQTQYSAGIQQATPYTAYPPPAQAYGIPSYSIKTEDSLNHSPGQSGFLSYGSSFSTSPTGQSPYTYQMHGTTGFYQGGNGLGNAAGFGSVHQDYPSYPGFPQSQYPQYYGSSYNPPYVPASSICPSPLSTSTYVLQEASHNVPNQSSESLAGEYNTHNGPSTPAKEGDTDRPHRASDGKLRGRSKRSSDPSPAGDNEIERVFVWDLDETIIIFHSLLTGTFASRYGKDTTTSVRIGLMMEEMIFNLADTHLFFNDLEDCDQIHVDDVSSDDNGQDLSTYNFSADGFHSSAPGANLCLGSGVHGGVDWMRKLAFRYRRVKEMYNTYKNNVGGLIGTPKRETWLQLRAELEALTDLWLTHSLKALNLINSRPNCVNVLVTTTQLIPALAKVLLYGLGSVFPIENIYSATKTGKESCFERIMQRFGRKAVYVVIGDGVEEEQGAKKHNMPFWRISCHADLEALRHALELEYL
# Target sequence (Q15475 whole entry, looked up): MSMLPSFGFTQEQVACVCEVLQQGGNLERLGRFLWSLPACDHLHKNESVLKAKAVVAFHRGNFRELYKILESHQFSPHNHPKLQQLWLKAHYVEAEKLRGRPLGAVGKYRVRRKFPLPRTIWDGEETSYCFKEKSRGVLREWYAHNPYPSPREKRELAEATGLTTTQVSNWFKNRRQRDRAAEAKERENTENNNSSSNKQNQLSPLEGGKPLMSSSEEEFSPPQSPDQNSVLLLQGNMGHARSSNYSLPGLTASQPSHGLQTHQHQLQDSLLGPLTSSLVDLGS
#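 AlphaScreen with GST-Six1 and His-Eya2 (5X mix: 250 nM and 500 nM), glutathione donor and nickel acceptor beads; buffer 50 mM Tris pH 8.0, 300 mM NaCl, 1 mM TCEP; 1 h at 37 C in the dark.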
# CtBP-E1A blk – CtBP/E1A binding inhibition; AlphaScreen GST-E1A/His-CtBP binding, 1536-well; hits give low values; activity change, % (no concentration beside the values); 0.49% of 340,000 active; AID 651724; in the data active means activity change below about -65%; inconclusive means mostly about -30% to -63%
#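 GST-E1A and His-tagged CtBP (125 nM each as 5X stock) were preincubated with pin-transferred compound for 2 h at 37 °C in the dark, then glutathione donor and nickel acceptor beads were added for 1 h before AlphaScreen reading.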
# Hits are given with their value; 0 = inactive; ? = inconclusive; - = no result shown; ! = a repeat was not active; [ ] = another dose, or the depositor's remark. Unless noted, the call rests on the fitted dose curve; in most records, active means well fitted inhibition curve with a large enough effect; inconclusive means small, poorly fitted or top-dose-only effect; inactive means no such curve, though single readings can be large or run the other way.
SMILES,HP1b binding inh,G9a inh,BAZ2B inh,JMJD2A Tudor,Six1-Eya2 inh,CtBP-E1A blk
CC(C)C(NC(=O)C(CC(=O)O)NC(=O)C(CCCCN)NC(=O)C(N)CCCN=C(N)N)C(=O)NC(Cc1ccc(O)cc1)C(=O)O (stereo not drawn),-,0[12.7 µM],-,-,-,-
CN(C)c1cccc(C(=O)NN2C(=O)NC3(CCCCC3)C2=O)c1,0,0[12.7 µM],0,0,0,0
COc1cccc(/C=N/NC(=O)c2ccc(=O)n(C)c2)c1O,0,0,?,56µM,-88,-87
O=C1NC(=O)/C(=C\c2ccc(Cl)cc2Cl)N1,0,-,-,0,0,0
CCC(=O)N1CCc2cc(S(=O)(=O)CCC(=O)Nc3cccc(C)n3)ccc21,0,50µM,0,0,0,0
CCCN(CCC)CCCNC(=O)Cn1cnc2onc(-c3ccc(F)cc3)c2c1=O,0,0,0,0,-,-
C/C(=N\NC(=O)c1cccnc1)c1cccc([N+](=O)[O-])c1,0,0,0,0,0,0
COc1ccc2ccccc2c1/C=N/Nc1ccc(Cl)c(C(=O)O)c1,?,45µM,?,0,0,0
CCn1c2ccccc2c2cc(NC(=O)N3CCCCC3)ccc21,-,-,-,-,0,0
Cc1ccc(S(=O)(=O)NC(CC(=O)O)c2cccs2)cc1 (stereo not drawn),0,0,0,0,0,0
CC(=O)c1c(C)[nH]c(C(=O)NCc2ccccc2)c1C,0,0,0,0,0,0
CCC(C)Nc1nc2c(c(=O)[nH]c(=O)n2C)n1Cc1ccc(F)cc1 (stereo not drawn),0,0,0,0,-,-
O=C(OCc1nc2scc(-c3ccccc3)c2c(=O)[nH]1)c1ccco1,0,?,0,0,0,0
CCSC1=N/C(=C\C=C2/Oc3ccccc3N2CC)C(=O)S1,?,13µM,32µM,35µM,0,0
COc1ccc(CN(C)C(=O)[C@H]2O[C@@H](n3ccc(N)nc3=O)[C@H](O)[C@@H]2O)cc1OC,-,-,-,-,0,0
COc1ccc(N2CCN(C(=O)C(=O)c3cn(CC(=O)N4CCCCCC4)c4ccccc34)CC2)cc1,?,71µM,?,?,0,0
Cc1cc(-c2cccnc2)c(C#N)c(SCc2cccc(F)c2)n1,0,39.8µM,0,0,0,0
CCN1CCN(c2cc(C)c3cc(NC(=S)N4CCN(c5ccccc5)CC4)ccc3n2)CC1,0,0,?,0,0,0
O=C1c2ccccc2C(Nc2cccnc2)N1Cc1ccccc1Cl (stereo not drawn),0,?,0,0,0,0
COc1ccc2c(c1)c1c(c(=O)n(CCc3ccccc3)c(=O)n1Cc1ccccc1)n2C,0,0,0,0,-,-
CC(Sc1nc(N)cc(N)n1)C(=O)NCC1CCCO1 (stereo not drawn),0,0[12.7 µM],0,0,0,0
COc1ccc(CCNCC(=O)Nc2ccc(C)c(Br)c2)cc1OC,?,39.8µM,?,50.1µM,0,0
CCOc1ccccc1N1CCN(Cc2cccc(OC)c2O)CC1,0,0,0,0,0,0
COC(=O)c1c(C)[nH]c(/C=N/Nc2ccccc2)c1C,0,25.1µM,?,?,0,0
COc1ccc(CN(C(=O)c2ccc(-c3ccccc3)[nH]2)C(C(=O)NCC2CCCO2)c2ccc(C)o2)cc1 (stereo not drawn),0,0[0.501 µM],45µM,?,?,0
SMILES,HP1b binding inh,G9a inh,BAZ2B inh,JMJD2A Tudor,Six1-Eya2 inh,CtBP-E1A blk
COc1cccc(N=c2oc3cc(O)ccc3cc2C(=O)NCC2CCCO2)c1 (stereo not drawn),0,0,35µM,0,0,0
S=C(Nc1ccc(Cl)cc1)Nc1cccc2cnccc12,0,45µM,0,0,0,0
S=c1[nH]nc(-c2ccccc2)n1/N=C/c1cccc(Br)c1,0,0[0.501 µM],0,0,0,0
COc1ccc(NC(=S)N2CCN(S(=O)(=O)c3ccc(OC)cc3)CC2)cc1,0,-,?,89µM,0,0
COc1cc(-c2ccno2)ccc1S(=O)(=O)N1CCN(c2ccc(C(C)=O)cc2)CC1,0,0,0,0,-,-
Cc1ccc(-c2nc(CSCC(=O)N3CCN(c4ccccn4)CC3)c(C)o2)cc1,0,?,0,0,0,0
Cc1ccc(NC(=O)Cn2nc(-c3ccco3)ccc2=O)cc1Cl,0,11µM,0,0,0,0
Cc1ccccc1OCc1n[nH]c(=S)n1Cc1ccccc1,0,8.91µM,0,0,0,0
COc1ccc(N2CC(NC(=O)c3ccc(Br)o3)CC2=O)cc1 (stereo not drawn),0,0,0,0,-,-
CCN(CC)c1ccc(NC(=O)c2ccco2)cc1,0,35µM,0,?,0,0
COC(=O)CCCNC(=O)c1ccc(OS(=O)(=O)c2cc([N+](=O)[O-])ccc2C)cc1,0,?,0,0,0,0
CC(Sc1nnc(-c2ccco2)o1)C(=O)NCCC1=CCCCC1 (stereo not drawn),0,50µM,0,0,0,0
C/C(=N/NS(=O)(=O)c1cc(C)ccc1C)c1ccncc1,0,39.8µM,0,0,0,0
Cc1nc2sc(C(N)=O)c(N)c2c(C)c1CC(=O)c1ccccc1,0,14µM,?,0,0,0
O=C1C(NS(=O)(=O)c2ccc(Br)cc2)=C(N2CCCCC2)C(=O)c2ccccc21,10µM,8.91µM,5.01µM,8.91µM,?,-
CCOc1cccc(N)c1,0,0[0.501 µM],0,0,0,0
CCOc1ccc(Nc2c(S(=O)(=O)c3ccc(Cl)cc3)cnc3ccc(OCC)cc23)cc1,0,0,0,0,-,-
CC(=O)NC1=C(NC2CCS(=O)(=O)C2)C(=O)c2ccccc2C1=O (stereo not drawn),45µM,1.8µM,0,20µM,0,0
C=CCn1c(=O)c2ccccc2n2c(SCc3nnc(-c4ccccc4Br)o3)nnc12,0,0,0,0,0,0
COCCn1c(CNC(=O)c2ccccc2C)nc2cccnc21,0,0,0,0,-,-
CSc1ccccc1OCc1cc(C(=O)N(C)CCn2nc(C)cc2C)no1,0,0[0.501 µM],?,13µM,0,0
Cc1ccc(C2=NS(=O)(=O)N(C)C(C(=O)Nc3ccc4c(c3)OCO4)=C2)cc1,0,79.4µM,?,?,0,0
Cc1ccc(OCC(=O)NC(=S)Nc2ccccn2)c(Br)c1,0,?,0,0,0,0
CCn1c(-c2ccc(N(C)C)cc2)nc2ccccc21,0,79.4µM,50.1µM,0,0,0
N#C/C(=C/c1ccc(N2CCCCCC2)o1)c1ccc(F)cc1,0,-,-,0,0,0
CCOC(=O)c1c(OCC)[nH]c2c1cc(O)c1ccccc12,?,?,50µM,50µM,?,?
O=[N+]([O-])c1ccc(NC(=S)N2CCN(S(=O)(=O)c3ccccc3)CC2)cc1,0,50.1µM,0,?,0,0

# High-throughput results as filed in PubChem.
